The structures appear in SMILES notation. Activity calls are given as the source filed them. The calls were made as follows: active = hit-call score of the fitted dose curve at least 0.9, where 1 is the maximum; inactive = score below 0.9.

Experimental findings from PubChem BioAssay (EPA / NIEHS) are described below.

The experiment can be described thus: CCTE_Padilla_ZF_Score.Tail: CCTE's 144 Hour Post-fertilization zebrafish Assay Score for Tail Malformation, Padilla Lab (AID 2284414). How it is done: CCTE_Padilla_ZF_Phenotype_Score is a whole embryo, multiplexed assay using zebrafish ova exposed for 144 hours post fertilization on a 96-well plate.CCTE_Padilla_ZF_Score.Tail is one of one assay component(s) measured or calculated from the CCTE_Padilla_ZF_Phenotype_Score assay. It is designed to make measurements of zebrafish development as detected with brightfield microscopy of developing zebrafish embryos.Data from the assay component CCTE_Padilla_ZF_Score.Tail was analyzed into 1 assay endpoints. This assay endpoint, CCTE_Padilla_ZF_Score.Tail, was analyzed in the positive analysis fitting direction relative to DMSO as the negative control and baseline of activity. Using a type of viability reporter, gain-of-signal activity can be used to understand changes in developmentals as they relate to the whole embryo. To generalize the intended target to other relatable targets, this assay endpoint is annotated to the zebrafish development intended target family, where the subfamily is lower trunk morphogenesis.
Zebrafish husbandry: Wild type adult zebrafish (Danio rerio; undefined outbred stock obtained from Aquatic Research Organisms, Hampton, NH, 03842) were housed in an AAALAC-approved animal facility at 28C with a 14:10 h light: dark cycle (lights on at 08:30 h). Adult fish (2-3 females per male; density = 15-20 adults per tank) were kept in one of several 9-liter (L) flow-through colony tanks (Aquaneering Inc., San Diego, CA). All adults in a colony tank were placed in a 2 L (static) breeding tank (Aquatic Habitats, Apopka, FL) one hour prior to light onset. Typically, adults from two to three colony tanks were mated on the same day. Two hours after light onset the adults were returned to the colony tank. All embryos were gathered from each breeder tank, pooled, and placed in a 28C water bath for 2 h, followed by two washes with 0.06% bleach (v/v) in 10% Hanks' Balanced Salt Solution (13.7 mM NaCl 0.54 mM KCl, 25 uM Na2HPO4, 130 uM CaCl2 100 um MgSO4 and 420 um NaHCO3,), hereafter referred to as Hanks' solution, for 5 min in order to remove any residual bacteria or fungi. Immediately following washing, the embryos were examined, and healthy embryos were separated from dead or unfertilized eggs and moved into fresh Hanks'. Chemical exposures: Zebrafish embryos were exposed in 96-well plates. Between 6- and 8-hours post fertilization (hpf), healthy embryos (with chorions) were transferred, one embryo per well, into 96 well (0.5 mL) microtiter plates (Cell Culture-Treated, Flat-Bottom Microplate 96 well [Corning Costar, Kennebunk, ME; Cat 09-761-145]) filled with 200 uL of Hanks' solution. A random number generator was used to assign the order in which the rows of embryos were plated in 96 well plates each week. After plating, the embryos were dosed with 0.8 uL of the chemical dosing solution then immediately sealed with AlumaSeal II (Excel Scientific Inc, Victorville, CA) to prevent volatilization of the chemicals, and then placed in a leakproof secondary container. These containers were placed in an incubator maintained on a 14:10 h light: dark cycle at 26C for rearing. On 5 dpf, live larvae were gently moved out of the plate with test chemicals and into a new 96 well mesh plate (Millipore Corp., Bedford, MA) with just the Hanks' solution. Once within the mesh well plate, the animals were rinsed with 400 uL of fresh Hanks' three times, and then the plates were covered with a non-adhesive material (Microseal A, BioRad, Hercules, CA), plate lid added, and then plate sides wrapped in Parafilm (PM992, Bermis Company, Neenah, WI), and returned to the incubator. […]
For `O=C(O)C(F)(F)C(F)(F)C(F)(F)OC(F)(C(F)(F)F)C(F)(F)F`, the molecule was called inactive. As to `CO[Si](C)(CCC(F)(F)C(F)(F)C(F)(F)C(F)(F)C(F)(F)C(F)(F)F)OC`, the molecule was called inactive. To `O=C(Cl)C(F)(F)C(F)(F)C(F)(F)C(F)(F)C(F)(F)C(F)(F)C(F)(F)F` belongs “inactive”; to `OCC(F)(F)C(F)(F)C(F)(F)C(F)(F)C(F)(F)C(F)(F)C(F)(F)C(F)(F)CO`, “inactive”. To `OCC(O)CC(F)(F)C(F)(F)C(F)(F)C(F)(F)F` (stereo not given) belongs “inactive”. Next, `C=CC(=O)OCC(F)(F)C(F)(F)C(F)(F)COC(=O)C=C`: “inactive”. For `OCC(F)(F)C(F)(F)C(F)(F)CO`, the outcome was inactive. Next, `NC(=O)C(F)(F)C(F)(F)C(F)(F)C(F)F`: “inactive”; `O=S(=O)(OCC(F)(F)F)C(F)(F)C(F)(F)C(F)(F)C(F)(F)F`: “inactive”; `O=C(O)CCC(F)(F)C(F)(F)C(F)(F)F`: “inactive”.

For the molecule `NC(=O)C(F)(F)C(F)(F)C(F)(F)C(F)(F)C(N)=O`, the molecule was called inactive. Next, `C=CC(=O)OCCC(F)(F)C(F)(F)C(F)(F)C(F)(F)F`: “inactive”; `O=S(=O)(Cl)C(F)(F)C(F)(F)C(F)(F)C(F)(F)C(F)(F)C(F)(F)C(F)(F)C(F)(F)F`: “inactive”; `CCN(CCO)S(=O)(=O)C(F)(F)C(F)(F)C(F)(F)C(F)(F)C(F)(F)C(F)(F)C(F)(F)C(F)(F)F`: “inactive”.

For the molecule `O=S(=O)(O)CCC(F)(F)C(F)(F)C(F)(F)C(F)(F)C(F)(F)C(F)(F)C(F)(F)C(F)(F)F`, the molecule was called inactive.

In the case of `O=C(Cl)C(F)(F)C(F)(F)C(F)(F)C(F)(F)C(F)(F)C(F)(F)F`, the call was inactive. As to `FC(F)(F)C(F)(F)C(F)(F)CC1CO1` (stereo not given), the molecule was classed as inactive. Next, `OC(O)C(F)(F)C(F)(F)F`: “inactive”.

Consider `O=C(O)C(F)(F)C(F)(F)C(F)(F)C(F)(F)C(F)(F)C(F)(F)C(F)F`, for which the molecule was called inactive. Next, `NS(=O)(=O)C(F)(F)C(F)(F)C(F)(F)C(F)(F)C(F)(F)C(F)(F)F`: “inactive”; `NC(=O)C(F)(F)C(F)(F)C(F)(F)C(F)(F)C(F)(F)C(F)(F)C(F)(F)F`: “inactive”. Regarding `OCCCC(F)(F)C(F)(F)C(F)(F)C(F)(F)C(F)(F)C(F)(F)C(F)(F)C(F)(F)F`, the call was inactive. On to `CNS(=O)(=O)C(F)(F)C(F)(F)C(F)(F)C(F)(F)C(F)(F)C(F)(F)C(F)(F)C(F)(F)F`, for which the molecule was called inactive.

Take `CCOC(=O)CC(=O)C(F)(F)C(F)(F)F`: the molecule was called inactive. As for `C=C(C)C(=O)OCC(F)(F)C(F)(F)C(F)(F)C(F)F`, the molecule was called inactive. For `FC(F)(F)C(F)(F)C(F)(F)C(F)(F)C(F)(F)C(F)(F)C(F)(F)CCI`, the outcome was inactive. To `NCC(F)(F)C(F)(F)C(F)(F)C(F)(F)C(F)(F)C(F)(F)F` belongs “inactive”; to `OCCCCC(F)(F)C(F)(F)C(F)(F)C(F)(F)F`, “inactive”; to `COC(F)(C(F)F)C(F)(F)F` (stereo not given), “inactive”.

For the molecule `O=C(O)CCC(F)(F)C(F)(F)C(F)(F)C(F)(F)C(F)(F)C(F)(F)C(F)(F)F`, the molecule was classed as inactive. To `CN(C(=O)C(F)(F)C(F)(F)C(F)(F)F)[Si](C)(C)C` belongs “inactive”; to `NCC(F)(F)C(F)(F)C(F)(F)C(F)(F)C(F)(F)C(F)(F)C(F)(F)C(F)(F)F`, “inactive”; to `O=C(F)C1(F)C(F)(F)C(F)(F)C(F)(F)C(F)(F)C1(F)F`, “inactive”. Next, `NC(=O)C(F)(F)C(F)(F)C(F)(F)F`: “inactive”; `OCC(O)CC(F)(F)C(F)(F)C(F)(F)C(F)(F)C(F)(F)C(F)(F)C(F)(F)C(F)(F)F` (stereo not given): “inactive”. For `O=C(O)C(F)(F)C(F)(F)C(F)(F)C(=O)O`, the call was inactive. Next, `C[Si](Cl)(Cl)CCC(F)(F)C(F)(F)C(F)(F)C(F)(F)C(F)(F)C(F)(F)F`: “inactive”; `O=S(=O)(O)CCC(F)(F)C(F)(F)C(F)(F)C(F)(F)F`: “inactive”. To `OCC(F)(F)C(F)(F)C(F)(F)C(F)(F)C(F)(F)C(F)(F)CO` belongs “inactive”; to `O=C(O)C(F)(F)C(F)(F)C(F)(F)OC(F)(F)F`, “inactive”.
